# Giardia kill: Small Molecules that selectively kill Giardia lamblia: qHTS | Giardia lamblia trophozoite viability | activity change, % at 7.66 µM, hits read low | 340,000 tested, 0.15% active | AID 540267, 2011; in the data active = activity change below about -80%; inconclusive = between about -30% and that limit;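 also: parasites exposed to compound for two days anaerobically before the ATP read; % is scaled to controls: 0 for no effect and ±100 for the full control effect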
#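 Trophozoites 100 cells/well + cpd; 48 hrs, 37 deg C, anaerobic. ATPLite 1-Step added, 15-30 min RT, luminescence read (ATP-based viability).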
# RORgamma inh: qHTS for inhibitors of ROR gamma transcriptional activity. Nuclear receptor ROR-gamma (Mus musculus), P51450. Drosophila S2 Gal4-RORgamma UAS-luciferase reporter, 20 h. Potency, µM (doses to about 53.6 µM), for the others: at the top dose activity change, negative = inhibition, hits mostly inhibitors. 310,000 tested, 5.4% active; also: potency is read from the fitted curve at half-maximal effect; % is scaled to controls: 0 for no effect and ±100 for the full control effect; nearly all actives have a fitted effect of over 60% in size
# Target sequence (P51450 whole entry, looked up, the tested form may be a part): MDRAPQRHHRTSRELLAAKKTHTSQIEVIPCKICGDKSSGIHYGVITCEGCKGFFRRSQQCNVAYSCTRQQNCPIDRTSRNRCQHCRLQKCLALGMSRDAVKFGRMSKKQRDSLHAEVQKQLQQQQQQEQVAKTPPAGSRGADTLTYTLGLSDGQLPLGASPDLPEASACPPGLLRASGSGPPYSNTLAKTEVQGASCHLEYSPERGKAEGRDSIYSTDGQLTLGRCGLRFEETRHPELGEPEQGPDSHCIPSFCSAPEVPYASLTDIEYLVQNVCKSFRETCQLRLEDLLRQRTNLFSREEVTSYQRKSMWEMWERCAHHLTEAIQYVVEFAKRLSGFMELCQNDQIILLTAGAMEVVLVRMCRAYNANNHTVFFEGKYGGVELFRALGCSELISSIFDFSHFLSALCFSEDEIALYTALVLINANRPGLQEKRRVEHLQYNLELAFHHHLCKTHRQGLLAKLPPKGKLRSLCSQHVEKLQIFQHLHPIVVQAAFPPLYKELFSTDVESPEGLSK
#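 Stable Schneider cell line, Gal4 DNA-binding domain fused to ROR gamma, UAS-luciferase. Cmpd 1 hr RT → CuSO4 700 uM final → 20 hr RT → luciferase reagent 10 min → luminescence.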
# Gal4-VP16 FLuc: VP16 counterscreen qHTS for inhibitors of ROR gamma transcriptional activity; Drosophila S2 Gal4-VP16 UAS-luciferase, luminescence, 20 h; 310,000 tested, 3.5% active; Potency, µM (doses to about 53.6 µM), for the others: at the top dose activity, negative = inhibition, most hits filed as inhibitors;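 also: Gal4-VP16 expression switched on by copper sulfate through the metallothionein promoter; potency is read from the fitted curve at half-maximal effect; % is scaled to controls: 0 for no effect and ±100 for the full control effect; nearly all actives have a fitted effect of over 50% in size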
# p53 reactivator: qHTS assay for re-activators of p53 using a Luc reporter | AID 504706, 2011 | Potency, µM (doses to about 92.2 µM), for the others: at the top dose activity change, positive = activation, most hits filed as activators | H1299 p53-A138V BP100-luciferase reporter, luminescence, 24 h | 320,000 tested, 0.063% active; also: potency is read from the fitted curve at half-maximal effect; % of control where 0% means no effect; nearly all actives have a fitted effect of over 45% in size
#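 p53-null H1299 cells stably carrying temperature-sensitive p53-A138V and a BP100-luciferase reporter were pinned with compounds (4-point, 1:5 series) and held 24 hrs at 37 deg C. Luminescence was read 10 min after detection reagent.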
# BRCA1 expr act: qHTS Assay to Identify Small Molecule Activators of BRCA1 Expression; Potency, µM (titrated, usually from 46.1 µM), inactives show top-dose activation, usual class: activators; AID 624202, 2012; 380,000 tested, 1.1% active; MCF7-BRCA1-FFLuc reporter, luminescence, 48 h; response scale: scaled: vehicle 0%, 10 µM genistein 100%; also: potency is read from the fitted curve at half-maximal effect; nearly all actives have a fitted effect of over 80% in size
#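 Quantitative HTS in MCF7 cells stably reporting BRCA1 expression via firefly luciferase. Compound treatment lasts 48 h at 37 °C in phenol-red free MEM. Activation is expressed relative to genistein at 10 microM and DMSO.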
# ELG1 DNA repair: qHTS screen for small molecules that inhibit ELG1-dependent DNA repair in human embryonic kidney (HEK293T) cells expressing luciferase-tagged ELG1. HEK293T ELG1-luciferase reporter, luminescence, 16 h; DNA damage induced by 5-fluorouridine. Potency, µM (highest dose often 46.1 µM), inactives show at the top dose activity change, negative = inhibition, most hits filed as inhibitors. 330,000 tested, 2.3% active. AID 504467, 2011; also: potency is read from the fitted curve at half-maximal effect; % is scaled to controls: 0 for no effect and ±100 for the full control effect; nearly all actives have a fitted effect of over 55% in size
#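 5-Fluorouridine DNA damage + compound/DMSO, 2,000 cells/well, 16 h, 37 °C/5% CO2. ONE-Glo, 30 min RT, luminescence. Readout = decrease in reporter signal.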
# Active calls of the source: *; u = inconclusive; x = no result given. Hits are enriched below; roughly 7.6% of the tested compounds scored in any of these assays. Unless noted, calls follow the shape of the dose curve; as a rule, active = well fitted curve in the direction sought with a large enough effect; inconclusive = small, poorly fitted or top-dose-only effect, or another doubt; inactive = no such curve, though single readings can be large; an effect the other way counts as inactive or inconclusive.
SMILES,Giardia kill,RORgamma inh,Gal4-VP16 FLuc,p53 reactivator,BRCA1 expr act,ELG1 DNA repair
Cn1c(=O)n(CCCOc2ccc(Br)cc2)c2ccccc21,-1,10µM*,u,x,19%,x
N#Cc1c(N)nc2c(c1N)CC(COc1ccccc1)O2 (stereo not given),9,30%,-1%,u,11µM*,u
CCn1cnc2cc(NCc3ccc(OC)cc3)ccc21,10,0%,0%,u,u,u
COc1ccc(C(=O)n2c(N)nc3ccccc32)cc1OC,7,u,u,u,u,u
CCOC(=O)c1[nH]c(CSc2nnc(-c3ccncc3)n2CCOC)c(C(=O)OCC)c1C,-7,-5%,14%,27%,4%,-1%
CN(N=Nc1ccc([N+](=O)[O-])cc1)c1ccccc1,5,10%,u,u,3.5µM*,u
O=C(c1ccc2c(=O)n3c(nc2c1)CCCCC3)N1CCN(c2ccccc2)CC1,15,23%,-9%,-4%,-13%,-22%
COc1ccc(CNC(=O)CSc2nnc(C3CC3)n2C2CC2)cc1,10,x,x,6%,-1%,11%
CC(C)(C)c1ccc2oc(=O)cc(-c3cccc(-c4ccc(C(F)(F)F)cc4)c3)c2c1,-29,x,x,6%,-1%,10%
Cc1ccc(N2CN(Cc3ccco3)CNC2=S)cc1,-11,11µM*,u,1%,-3%,-15%
CN(Cc1ccccc1)C(=O)c1ccccc1-c1ccccc1,-13,13%,22%,0%,0%,-16%
COc1cccc(NC(=S)N(Cc2ccccn2)Cc2ccccc2Cl)c1,2,6.3µM*,u,0%,3%,u
CCC1(c2ccc(Cl)cc2)NC(=S)N(c2ccc(C)c(C)c2)N1 (stereo not given),18,u,-5%,5%,-37%,12%
O=C(CCCN1C(=O)/C(=C\c2cccs2)SC1=S)NNC(=O)c1cccnc1,13,5.6µM*,u,u,-30%,-9%
O=C(Oc1ccc2ccc(=O)oc2c1)c1ccc([N+](=O)[O-])cc1,10,x,x,x,0%,13%
COc1ccccc1C(=O)N1CCN(CCNC(=O)C(=O)Nc2ccc(Br)c(C)c2)CC1,34,21%,-8%,-10%,-14%,u
CCOc1ccc(N=C(NC#N)SCC(=O)NC2CC2)cc1,-10,15%,1%,9%,-17%,12%
NC(=S)N/N=C/c1ccccc1O,-2,3.5µM*,6.3µM*,3%,15%,4%
CC(C)C[C@H](NC(=O)c1nc[nH]c1C(=O)NC1CCN(C(=O)OC(C)(C)C)CC1)C(=O)OCc1ccccc1,-4,-22%,u,-11%,0%,15%
CC(=O)c1sc(NC(=O)COc2ccccc2)nc1C,45,-2%,4%,3%,u,u
CCCC[C@@H]1C[C@H]1C(NC(=O)c1ccccc1)c1ccc(C(F)(F)F)cc1 (stereo not given in full),x,16µM*,u,x,x,x
O=C(NCc1ccc2c(c1)OCO2)c1ccccc1,20,u,21%,-1%,13%,-2%
CC(C)n1ncc2c(C(=O)N3CCN(Cc4ccc(Cl)s4)CC3)cc(C3CC3)nc21,14,x,x,0%,-27%,-9%
CCOC(=O)Cn1c(CN2CCc3ccccc3C2)nc2c1c(=O)n(C)c(=O)n2C,-2,-31%,4µM*,-9%,-2%,u
CNC(=S)NNC(=O)COc1ccccc1C,16,7.1µM*,10µM*,0%,32%,-3%
SMILES,Giardia kill,RORgamma inh,Gal4-VP16 FLuc,p53 reactivator,BRCA1 expr act,ELG1 DNA repair
NC(=S)NN=Cc1ccc(-c2ccc(S(=O)(=O)Nc3ncccn3)cc2)o1,-7,x,x,-1%,0%,3%
O=c1c2ccc([N+](=O)[O-])cc2ncn1CCOc1ccc(Cl)cc1,-20,-11%,-2%,7%,34%,u
Cn1cccc1CNC(=S)Nc1cc(F)cc(F)c1,6,3%,-13%,-4%,-13%,0%
Cc1csc(SCC(=O)NC(=O)NCc2ccccc2)n1,-4,-15%,1%,-7%,-6%,4%
O=C(Nc1nc2ccccc2[nH]1)c1ccc(Br)o1,-17,7.1µM*,u,0%,17%,u
O=C(/C=C/c1cccc([N+](=O)[O-])c1)n1cnc2ccccc21,-11,11µM*,-7%,2%,-61%,-2%
COc1cccc(NC(=O)c2ccccc2F)c1,-28,x,x,25%,7.9µM*,u
Cc1nn(CCC(=O)NNC(=S)Nc2ccc(F)cc2)c(C)c1Br,6,0.89µM*,u,-6%,-25%,1%
C=CCn1c(=O)c2c(nc3n2CCCN3Cc2ccccc2)n(C)c1=O,2,14%,0%,-3%,0%,6%
CN(C)c1cc(C(F)(F)F)nc(-c2ccccn2)n1,-1,u,u,4%,-3%,12%
COc1ccccc1C(CCNS(=O)(=O)c1ccc(C)cc1)c1ccco1 (stereo not given),-13,u,-11%,-2%,-40%,u
CC(C)(C)c1ccc(C(=O)CS(=O)(=O)c2ccccc2)cc1,-19,19%,-23%,15%,4µM*,u
CCc1ccc(NC(=O)Nc2ccc3c(c2)CCC3)cc1,0,-2%,-1%,10%,3.5µM*,u
COc1ccc(C2SCC(=O)N2CCc2ccc(OC)c(OC)c2)cc1 (stereo not given),-18,u,2.8µM*,-5%,-19%,18µM*
Cc1ccc(C)c(NC(=S)NCc2cccn2C)c1,x,10µM*,11µM*,-6%,x,10%
NS(=O)(=O)c1ccc(-c2ccc(/C=N/NC(=O)c3ccccc3O)o2)cc1,-2,3.5µM*,18µM*,0%,-23%,-15%
Fc1ccc(-c2cn3cc(Cc4ccc(Cl)cc4)sc3n2)cc1,x,x,x,x,4.5µM*,x
O=C(Nc1ccc(N2CCOCC2)cc1)c1nc2ccccc2s1,6,-10%,0%,u,215%,u
COc1ccc(Cl)cc1NC(=S)Nc1ccc(Cl)cn1,-18,1.3µM*,u,-4%,-51%,-5%
O=C(Nc1ccc(S(=O)(=O)N2CCCC2)cc1)c1ccc2c(=O)n3c(nc2c1)CCCCC3,5,u,-7%,-5%,-65%,10µM*
CCSc1nnc(NC(=O)CSc2c(Cl)cccc2Cl)s1,5,11µM*,-24%,-11%,-1%,-8%
CC(C)(C)c1cc(NCCCn2ccnc2)n2ncc(-c3ccc(Cl)cc3)c2n1,-10,u,0%,-1%,-18%,u

# High-throughput results deposited in PubChem by National Center for Advancing Translational Sciences (NCATS).
